# The entries come from a sample that favours hits as a whole.
# HT1080-NT tox: kills 2HG-producing HT-1080-NT fibrosarcoma cells. HT-1080-NT fibrosarcoma viability, CellTiter-Glo ATP luminescence, 48 h. hit rate 1.6% among 360,000. Potency, µM (highest dose often 46.1 µM), for the others: at the top dose activity, negative = less viability, usual class: cytotoxic;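 further: NT is the 2HG producing partner of a matched IDH1 knockdown line; potency means the concentration at half of the fitted maximal effect; 0% = DMSO-treated cells and -100% = media-only wells without cells; nearly all actives have a fitted effect of over 55% in size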
#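 Compounds were tested in concentration-response format on HT-1080-NT cells for 48 hours at 37 degrees C. Cell viability came from CellTiter-Glo luminescence; curves were classified by r2, response magnitude and activity.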
# 12-LOX inh: ALOX12 (human) lipoxygenase inhibition; P18054; purified 12hLO, xylenol orange hydroperoxide absorbance; Potency, µM (series often up to 108 µM), inactives show at the highest dose activity change, negative = inhibition, usual class: inhibitors; hit rate 1.1% among 580,000; AID 1671190; further: potency means the concentration at half of the fitted maximal effect
# Target sequence (P18054 whole entry, looked up): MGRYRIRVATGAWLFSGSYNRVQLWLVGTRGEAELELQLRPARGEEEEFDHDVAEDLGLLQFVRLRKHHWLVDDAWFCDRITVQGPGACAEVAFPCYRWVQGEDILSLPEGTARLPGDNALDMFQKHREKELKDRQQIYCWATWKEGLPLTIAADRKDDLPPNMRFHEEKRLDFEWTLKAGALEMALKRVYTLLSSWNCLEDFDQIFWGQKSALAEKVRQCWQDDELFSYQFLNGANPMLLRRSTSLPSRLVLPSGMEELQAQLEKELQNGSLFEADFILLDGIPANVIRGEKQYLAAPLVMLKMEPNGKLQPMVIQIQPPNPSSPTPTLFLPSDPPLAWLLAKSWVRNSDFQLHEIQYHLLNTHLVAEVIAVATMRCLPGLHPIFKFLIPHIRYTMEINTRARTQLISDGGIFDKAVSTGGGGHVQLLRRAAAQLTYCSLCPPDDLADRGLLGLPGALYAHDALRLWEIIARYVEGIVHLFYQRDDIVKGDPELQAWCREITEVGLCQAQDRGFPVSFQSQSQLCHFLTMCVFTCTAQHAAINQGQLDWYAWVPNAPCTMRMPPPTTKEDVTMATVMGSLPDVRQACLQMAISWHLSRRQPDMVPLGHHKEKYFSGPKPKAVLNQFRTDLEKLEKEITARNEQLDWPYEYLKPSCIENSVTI
#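 Hydroperoxide product was detected by ferrous iron/xylenol orange as the 573 to 405 nm absorbance ratio. Arachidonic acid at 40 uM (final) was turned over for 30 min at room temperature by 150 nM human 12hLO, pH 7.0 Hepes buffer, after 15 min compound preincubation.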
# HT1080 IDH1KD tx: kills HT-1080 cells with IDH1 knockdown; HT-1080 IDH1 knockdown viability, ATP luminescence, 48 h; Potency, µM (series often up to 46.1 µM), for inactives: at the top dose activity, negative = toxicity, actives largely listed as cytotoxic; hit rate 2% among 360,000; AID 686971;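 further: potency means the concentration at half of the fitted maximal effect; 0% = DMSO wells and -100% = cell-free medium wells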
#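 IDH1KD HT-1080 cells, 750/well, RPMI + 5% FBS; compound pinned after 2 h settling; 48 h, 37 °C; CellTiter-Glo luminescence; % activity normalised to DMSO and no-cell wells; curves fitted, classed by r2 and efficacy.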
# DT40 TDP1 CPT: DT40-hTDP1 cell growth loss with CPT; chicken DT40 Tdp1-/-;hTDP1 cells + 20 nM CPT, ATP luminescence, 48 h; Potency, µM (series often up to 46.2 µM), for inactives: at the highest dose activity change, negative = growth inhibition, most hits filed as inhibitors; hit rate 12% among 420,000; further: potency means the concentration at half of the fitted maximal effect; nearly all actives have a fitted effect of over 55% in size
#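 Cell growth measured by CellTiter-Glo luminescence after a minimum 48 h, 37 C compound exposure with 20 nM CPT in Tdp1-knockout DT40 cells stably expressing hTDP1, seeded 400/well; qHTS titration format.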
# TDP1 cell noCPT: qHTS for Inhibitors of human tyrosyl-DNA phosphodiesterase 1 (TDP1): qHTS in cells in absence of CPT. DT40 Tdp1-/- hTDP1 cells, no CPT, ATP luminescence, 48 h. Potency, µM (doses to about 46.2 µM), for inactives: top-dose activity change, negative = growth inhibition, most hits filed as inhibitors. hit rate 15% among 420,000; further: potency means the concentration at half of the fitted maximal effect; nearly all actives have a fitted effect of over 55% in size
#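 DT40 Tdp1-/-;hTDP1 cells, no CPT (DMSO vehicle only), 400 cells/well; compounds pin-transferred; ≥48 hr, 37 °C; CellTiter-Glo 30 min RT dark, luminescence read.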
# IL1B secr inh: blocks inflammasome-driven IL-1 beta release; activity change, % at 57.5 µM; hit rate 4.7% among 360,000; THP-1 LPS/ATP IL-1B secretion, AlphaLISA, 16 h; hits give low values; in the data active means activity change below about -50%; inconclusive means mostly about -30% to -49%
#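 Secreted IL-1B measured by AlphaLISA bead assay after 16 h compound exposure of THP-1 cells; compounds (final up to 57.5 uM) added 1 h before LPS (250 ng/mL) and ATP (1.25 mM) stimulation; lower signal means less secretion.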
# The depositor's hits bear a star; ? = inconclusive; nt = no result given; [ ] = remark or other dose. Unless noted, the call rests on the fitted dose curve; in most records, active means well fitted curve in the direction sought with a large enough effect; inconclusive means small, poorly fitted or top-dose-only effect, or another doubt; inactive means no such curve, though single readings can be large; an effect the other way counts as inactive or inconclusive. Unless noted, on the % scale 0 is the no-effect control and ±100 the full control effect.
SMILES,HT1080-NT tox,12-LOX inh,HT1080 IDH1KD tx,DT40 TDP1 CPT,TDP1 cell noCPT,IL1B secr inh
O=S1(=O)N[C@H](Cc2ccccc2)COc2cc(N3CCN(Cc4ccccc4F)CC3)ccc21,6%,-1%,-3%,?,16µM*,39
Cc1cccn2cc(COc3ccc(-c4ccccc4)cc3)nc12,?,-18%,18µM*,-20%,12µM*,-18
Cc1ccc(C(=O)N2CCC(Oc3ccc(NC(=O)c4ccccc4)cn3)C2)cc1 (stereo not given),nt,-3%,nt,nt,nt,nt
c1cncc(-c2nc(NCCN3CCOCC3)c3ccccc3n2)c1,nt,-28%,nt,-7%,?,nt
Cc1ccc(C(=O)Nc2ccc(-c3nccs3)cc2)c(C)c1,nt,46%,nt,nt,nt,nt
O=C(O)c1ccccc1N=Cc1c(O)n(-c2nccs2)c(=O)c2ccccc12,-4%,-20%,-1%,?,-29%,40
COc1cc(C(=O)N2CCCCC2c2cc(C(=O)Nc3ccccc3)no2)cc(OC)c1C (stereo not given),-18%,-3%,?,?,?,?
c1ccc(CNc2cc(-c3cc(N4CCCCC4)ncn3)c3cc[nH]c3n2)nc1,nt,47%,nt,nt,nt,nt
C=CCn1c(SCC(=O)NCC)nnc1-c1cc2c(s1)CCC(CC)C2 (stereo not given),1%,-6%,-12%,23µM*,16µM*,-12
COC(=O)[C@]12CCCCC=C1N(Cc1cccc3ccccc13)C(=O)[C@H](CC(=O)N1CCCCC1)C2,?,0%,?,?,23µM*,15
Cc1ccc(-c2ccc(/C=C3\C(=O)ON=C3c3ccccc3)o2)c([N+](=O)[O-])c1,?,4.5µM*,-24%,8.2µM*,16µM*,-107*
O=S(=O)(c1cccc2ccccc12)N1CCN(c2nc(-c3cccs3)nc3ccccc23)CC1,7%,nt,20%,?,10µM*,nt
Cc1ccc(O)c(C(=O)c2cnc3c(c2)CN(CCC(C)C)C(=O)N3)c1,?,?,?,10µM*,12µM*,-15
O=[S+]1([O-])NCC2(CCN(Cc3c(F)cccc3F)C2)Oc2ccncc21 (stereo not given),nt,5%[6.33 µM],nt,nt,nt,nt
O=C(CSc1nnc(Cn2nnc3ccccc32)o1)N(Cc1ccc(Cl)cc1)c1ccccc1,-5%,-5%,3.3µM*,7.3µM*,7.3µM*,-52*
COc1cccc(C(=O)Nc2nc3nc(-c4ccccc4)cc(=O)n3[nH]2)c1,nt,-3%,nt,-2%,-16%,nt
O=C(/C=C/c1ccccc1)NC(=O)c1ccccc1O,-7%,-20%,2%,?,?,-58*
CCSc1nc2c(c(=O)n(C)c(=O)n2C)n1Cc1ccc(Cl)cc1,-2%,0%,0%,21µM*,18µM*,0
O=S(=O)(Cc1ccccc1)N1CCN(c2nc(-c3cccs3)nc3ccccc23)CC1,18%,nt,4%,?,13µM*,nt
CC(=O)c1cccc(NC(=O)Cc2c(C)c3c(O)cc(C)cc3oc2=O)c1,nt,-25%,nt,nt,nt,nt
CCOc1cccc2cc(C(=O)NCc3ccc(F)cc3)c(=N)oc12,16%,-10%,17%,?,23µM*,-6
COc1ccc(C(=O)NC2CCN(c3cnn(Cc4ccccc4)c(=O)c3)CC2)cn1,nt,8%,nt,nt,nt,nt
Cc1ccccc1CNc1ncnc2cc(Cl)ccc12,?,1%,?,-6%,?,53
CC1CC(C)CN(C(=O)c2ccc(CSc3nc4ccncc4[nH]3)cc2)C1 (stereo not given),13%,4%,-1%,?,12µM*,3
Cc1cccc(NC(=O)N2CCc3c(C(=O)N4CCN(C)CC4)cccc32)c1,nt,39%,nt,nt,nt,nt
CC(C)NCc1c(O)c(Br)cc2oc3c(c12)CCCC3,-8%,?,-4%,4%,-14%,-9
CCc1ccccc1NC(=O)N1CCN(c2ccc(=O)n(-c3ccc(C)cc3)n2)CC1,nt,-1%,nt,nt,nt,nt
CCN(CC)C(=O)c1ccc2oc(CN3CCN(C(=O)Nc4ccc(C)c(F)c4)CC3)nc2c1,nt,13%,nt,nt,nt,nt

# Source: PubChem (National Center for Advancing Translational Sciences (NCATS))
